Rows were chosen to be rich in hits. Some 1.4% of all compounds tested hit in one or more screens of this group.
LDHA inh = blocks human lactate dehydrogenase A; AID 1347041; 480,000 compounds, 0.15% hits; purified LDHA, NADH/diaphorase-resazurin fluorescence; stronger effect = lower value; activity change, % (values are at about 110 or 230 µM); P00338; in the data active means activity change below about -30%; inconclusive means mostly about -25% to -30%
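Human LDH5 (2 nM) was incubated with 0.06 mM NADH and 0.2 mM pyruvate for 5 min at room temperature in Tris pH 7.4. Remaining NADH was coupled through diaphorase/resazurin, and resorufin fluorescence was read at 0 and 20 min.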
TrxR1 substrate = substrates of rat thioredoxin reductase 1. O89049. purified TrxR1 substrate turnover, NADPH consumption readout. Potency, µM (highest dose often 114 µM). 390,000 compounds, 0.01% hits. AID 588456; further: nearly all actives have a fitted effect of over 50% in size
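Rat TrxR1, dispensed at 90 nM, was prereduced with 400 uM NADPH (final) for 5 min at ~22 deg C, then incubated with compound 15 min before 400 uM selenite. A first-read NADPH fluorescence drop versus no-compound background flagged substrates.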
GLS inhibitor = glutaminase GLS (human) inhibition; O94925; GLS enzymatic activity, qHTS titration; Potency, µM (series often up to 45.5 µM), usual class: inhibitors; 410,000 compounds, 0.21% hits; AID 624170
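Two-point fluorescence kinetic (t0, 30 min RT) for hKGA; glutamate detected via glutamate oxidase–HRP–Amplex Red. Substrate: 1 mM L-glutamine solution; buffer 45 mM KH2PO4, pH 8.2.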
PKM2 act = activators of human pyruvate kinase M2. purified PKM2, Kinase-Glo ATP luminescence, activation; response scale: 0% is enzyme alone, no compound. 260,000 compounds, 0.34% hits. Potency, µM (highest dose often 57.5 µM), hits mostly activators. P14618; further: nearly all actives have a fitted effect of over 55% in size
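Purified hPK-M2 (>95%) run at intermediate activity with 0.1 mM ADP and 0.5 mM PEP in 50 mM imidazole pH 7.2, KCl, MgCl2; 1 h room temperature. ATP formed read by Kinase-Glo luminescence; normalized to uninhibited and no-enzyme controls.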
rTrxR1 inhibitor = blocks rat thioredoxin reductase 1 | O89049 | recombinant rTrxR1, NADPH fluorescence consumption, selenite substrate | Potency, µM (titrated, usually from 114 µM), actives largely listed as inhibitors | 390,000 compounds, 1% hits | AID 588453; further: nearly all actives have a fitted effect of over 65% in size
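Rat TrxR1 (90 nM in the dispensed reagent) was pre-reduced with 400 uM NADPH for 5 min at room temperature, then incubated with compound for 15 min. After 400 uM selenite was added, NADPH fluorescence (Ex 340/Em 450 nm) was followed for 8 min.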
mIDH1 inhibitor = inhibitors of human mutant IDH1 R132H | 390,000 compounds, 0.093% hits | Potency, µM (doses to about 76.6 µM), hits mostly inhibitors | IDH1-R132H enzyme, NADPH consumption, diaphorase/resazurin fluorescence | O75874 | AID 602179; further: nearly all actives have a fitted effect of over 65% in size
Target sequence (O75874 whole entry R132H, stated change not applied): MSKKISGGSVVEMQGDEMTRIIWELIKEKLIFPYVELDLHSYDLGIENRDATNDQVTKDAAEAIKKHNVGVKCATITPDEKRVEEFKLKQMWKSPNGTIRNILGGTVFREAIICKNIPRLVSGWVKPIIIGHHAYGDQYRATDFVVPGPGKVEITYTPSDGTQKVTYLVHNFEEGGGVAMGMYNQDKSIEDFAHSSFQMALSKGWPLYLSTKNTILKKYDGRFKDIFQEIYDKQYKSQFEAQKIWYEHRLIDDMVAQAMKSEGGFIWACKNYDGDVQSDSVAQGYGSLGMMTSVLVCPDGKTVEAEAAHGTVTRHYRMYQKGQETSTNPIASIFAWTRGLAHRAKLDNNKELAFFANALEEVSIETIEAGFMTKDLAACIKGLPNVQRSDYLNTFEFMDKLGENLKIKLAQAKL
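IDH1-R132H (0.5 ug/mL) preincubated 30 min with compound, then NADPH (0.016 mM) and alpha-KG (2 mM) added; 80 min at RT, pH 7.5. Remaining NADPH coupled via diaphorase/resazurin to fluorescence (540/590 nm); concentration-response curves normalized to no-enzyme control.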
A number is an active result; n = inactive; u = inconclusive; x = no result given; ! = not active in a repeat; [ ] = another dose, or the depositor's remark. Unless noted, the call rests on the fitted dose curve; in most records, active means well fitted curve in the direction sought with a large enough effect; inconclusive means small, poorly fitted or top-dose-only effect, or another doubt; inactive means no such curve, though single readings can be large; an effect the other way counts as inactive or inconclusive.

SMILES	LDHA inh	TrxR1 substrate	GLS inhibitor	PKM2 act	rTrxR1 inhibitor	mIDH1 inhibitor
Cc1cc(C)nc(SCC(=O)NC(=O)c2ccccc2O)n1	n	n	n	x	12.6µM	n
O=C(N/N=C/C=C/c1ccco1)c1cccnc1	n	n	n	n	5.62µM	n
COc1cc(C=c2c3ccccc3n3c2cc(-c2ccccc2)[n+]3C)cc(OC)c1OC	n	n	n	x	50.1µM	n
COc1ccc(-c2cc(OC(=O)c3ccc(Cl)cc3)c3c(C)oc(C)c3c(=O)c2)cc1	n	n	n	x	50µM	n
COc1cc(C(=O)CCN2CCC(c3ccccc3)C2)cc(OC)c1OC (stereo not given)	n	n	n	n	0.5µM	n
C(C#CCCCCCCCCC[n+]1ccccc1)#CCCCCCCCCC[n+]1ccccc1	n	n	n	n	56µM	n
Cc1nn(CCC(=O)Nc2cccc(Cl)c2)c(=O)c(C#N)c1C	n	x	x	x	x	x
CC(OC(=O)c1cccs1)C(=O)NCc1ccco1 (stereo not given)	n	n	n	n	n	n
O=C(O)c1c(Cl)c(Cl)c(Cl)c(Cl)c1-c1c2cc(I)c(=O)c(I)c-2oc2c(I)c(O)c(I)cc12	x	x	14.1µM	x	x	x
COc1cccc(C(=O)NC2CC3CCCC(C2)N3CC(=O)Nc2ccccc2)c1 (stereo not given)	n	n	6.3µM	n	n	n
COc1ccccc1C(=O)Nc1nc(C)c(C(=O)N(C)C)s1	n	x	x	x	x	x
CC1(C)CC(NC(=O)C2CCN(S(=O)(=O)c3ccccc3)CC2)CC(C)(C)N1	n	x	x	x	x	x
CC1=C(C)/C(=N/OC(=O)c2cccc([N+](=O)[O-])c2)C=CC1=O	n	n	n	n	8.91µM	n
NC(=S)N/N=C/c1ccccc1Cl	n	x	x	x	x	x
COc1cc(C(=O)NCc2cccc3ccccc23)cc(Cl)c1OC	n	n	n	18µM	n	n
Cn1c(=O)n(-c2cccc(Cl)c2)c(=O)c2sc3ccccc3c21	n	n	n	x	n	n
Nc1c(C(=O)Nc2cc(Cl)cc(Cl)c2)sc2nc(-c3ccncc3)ccc12	-31.6	x	x	x	x	x
CCN(CC(=O)Nc1cc(Cl)ccc1C)C(=O)C1COc2ccccc2O1 (stereo not given)	n	n	n	x	50.1µM	n
C1=CC2CC1CC2CN1CCN(Cc2ccccc2)CC1 (stereo not given)	-31.6	n	n	n	n	n
Cn1c(NCCO)nc2c1c(=O)n(Cc1ccccc1Cl)c(=O)n2C	n	n	5.01µM	x	n	n
Cc1ccccc1-n1sc2cc(F)ccc2c1=O	n	n	u	n	n	n
Cc1c(NC(=O)OCCNC(=O)Nc2ccccc2)sc(=S)n1C	n	n	n	n	n	n
O=C(CSc1nnc(-c2ccncc2)n1-n1cccc1)Nc1ccc2c(c1)OCO2	n	x	x	x	x	x
COC(=O)c1ccc(NC(=O)CNCc2ccncc2)cc1	-30.3	n	n	n	u	n
Cc1ccc(NC(=O)c2nc3ccccc3nc2N2CCCC2)cc1	n	x	x	x	x	x
SMILES	LDHA inh	TrxR1 substrate	GLS inhibitor	PKM2 act	rTrxR1 inhibitor	mIDH1 inhibitor
Oc1c(C(Nc2ccccn2)c2ccccc2)ccc2cccnc12 (stereo not given)	n	n	x	x	50µM	x
CC(C)CCNC(=O)C1CCNCC1	n	x	x	x	x	x
C=CCn1c(SCCC)nc2c1c(=O)n(C)c(=O)n2C	n	x	x	x	x	x
O=C(O)CC(c1cccnc1)c1c[nH]c2ccccc12 (stereo not given)	n	x	x	x	x	x
COc1cc(C(=O)O)c(Br)cc1OC(C)C	n	x	x	x	x	x
CC(Sc1nc2cc(Cl)ccc2s1)C(=O)NCc1ccc2c(c1)OCO2 (stereo not given)	n	x	x	x	x	x
CCCNC(=O)CN(C)Cc1nc2ccccc2o1	n	x	x	x	x	x
O=c1oc2ccc(NS(=O)(=O)c3cccc4cccnc34)cc2s1	n	n	n	14.1µM	n	n
COc1ccc(C2C(O)C(c3c[nH]c4ccccc34)=NN2C(=O)CCl)cc1 (stereo not given)	n	n	n	n	13µM	n
CCOC(=O)c1cc2c(=O)n3cccc(C)c3nc2n(Cc2ccco2)c1=NC(=O)c1ccc(C)cc1	n	n	n	x	n	n
O=C(c1ccc(F)cc1)C(CN1CCOCC1)c1ccccc1 (stereo not given)	n	n	n	n	56.2µM	n
CCC(=O)c1cc2c(cc1NC(=O)c1ccco1)OCCO2	n	x	x	x	x	x
CCOc1ccc(N2C(=O)CC(N3CCN(c4ccc(Cl)cc4)CC3)C2=O)cc1 (stereo not given)	n	n[2.29 µM]	n	n	39.8µM	n
CC(=O)c1csc(NC(=O)Cn2ccc(=O)n(C)c2=O)n1	n	x	x	x	x	x
COc1cc(/C=C/C(=O)OCC(=O)N2CCCc3ccccc32)ccc1OCC#N	n	n	n	x	n	n
CC(C)=CC(=O)Nc1ccccc1SCc1ccsc1	n	x	x	x	x	x
COc1ccnc2c1c(=O)n(Cc1ccc(Cl)cc1Cl)c(=O)n2C	n	n	11µM	n	n	n
Cc1cccc(NC(=O)COc2ncnc3ccc(Br)cc23)c1C	-31	x	x	x	x	x
COc1ccc(C(C)=O)cc1COC(=O)CCNS(=O)(=O)c1ccc(C)cc1	n	n	n	x	u	n
c1cnc2c(c1)ccc1cccnc12	n	n	n	n	n	n
O=C(NC(=S)Nc1cccc2cc(O)ccc12)c1ccccc1Br	n	n	n	n	50.1µM	n
CCOc1ccc2nc(N3C(=O)C(O)=C(C(=O)c4ccco4)C3c3ccco3)sc2c1 (stereo not given)	n	n	u	x	n	n
COc1ccc2oc(=O)cc(CN3CCN(C(=O)c4ccc(OC)c(OC)c4)CC3)c2c1	n	x	x	x	x	x
Cc1c(Cc2ccccc2)c(=O)oc2c(O)c(O)ccc12	n	n	u	20µM	n	n
C(#CCN1CCCCC1)COCCCOCc1ccccc1	n	x	x	x	x	x
SMILES	LDHA inh	TrxR1 substrate	GLS inhibitor	PKM2 act	rTrxR1 inhibitor	mIDH1 inhibitor
O=C1OC(c2cccs2)=N/C1=C/c1ccc(-c2cccc(C(=O)O)c2)o1	n	n	n	n	35µM	n
Cc1cc(CS(=O)(=O)Cc2ccc(Cl)cc2)on1	n	x	x	x	x	x
CCOC(=O)C1=C(CC)OC(N)=C(C#N)C1c1ccc(NC(C)=O)cc1 (stereo not given)	n	n	n	n	44.7µM	n
COc1ccc(OC)c(/C=C2\C=Cc3ccccc32)c1	n	n	x	x	5.6µM	x
O=C1NC(=O)C(c2ccccc2[N+](=O)[O-])=C1Nc1ccc(O)c(Cl)c1	n	n	n	n	2.7µM!	n
CC1=CCC2C(C)(CC[C@H](O)C2(C)C)C1COc1ccc2ccc(=O)oc2c1 (stereo not given in full)	n	x	x	x	x	x
